# Key:
# Assay in all cases: DAPPL (digital affinity profiling via proximity ligation, sequencing); 10 mM Tris-HCl pH 7.5, 50 mM NaCl, 1 mM DTT, 4% glycerol, room temperature, 30 min; GST-TFs on glutathione beads, 16-mer random dsDNA library, 0.1% formaldehyde crosslink after washing; high values mean tight binding
# Settings in all cases: protein: recombinant; tags: N-terminal GST; dsDNA, one strand shown
# [1] = molecular target: T1, FLI1 (Homo sapiens, UniProt Q01543 1-452)
# T1 sequence: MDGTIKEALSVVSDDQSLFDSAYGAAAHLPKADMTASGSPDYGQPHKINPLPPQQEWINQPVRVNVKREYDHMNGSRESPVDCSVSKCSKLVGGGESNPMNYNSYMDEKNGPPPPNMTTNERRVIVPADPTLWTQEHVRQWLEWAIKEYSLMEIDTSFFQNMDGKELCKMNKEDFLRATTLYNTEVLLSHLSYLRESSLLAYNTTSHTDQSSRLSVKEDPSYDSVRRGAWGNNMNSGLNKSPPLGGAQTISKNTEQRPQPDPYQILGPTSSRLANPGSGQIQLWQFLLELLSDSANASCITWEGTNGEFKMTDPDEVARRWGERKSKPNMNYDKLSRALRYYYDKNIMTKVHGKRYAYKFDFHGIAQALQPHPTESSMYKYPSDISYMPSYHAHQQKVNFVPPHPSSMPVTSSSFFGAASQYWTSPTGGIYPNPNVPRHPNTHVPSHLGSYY
# In short: (§1)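 Pools of DNA-barcoded human transcription factors, expressed in yeast as GST fusions on glutathione beads and combined with a tag-only sample, were incubated with 200 nmole of a 16-mer random double-stranded DNA library. Incubation took 30 min at room temperature in Tris/NaCl/DTT/glycerol buffer and was followed by washing, 0.1% formaldehyde crosslinking, proximity ligation (BsaI/T4 ligase, 1 h, 37 °C), PCR amplification and sequencing on an Illumina NextSeq500. Binding signal is the ratio of a hexamer's read frequency for a factor to its frequency for the tag-only sample.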
# [2] = molecular target: T2, ELK1 (Homo sapiens, UniProt P19419 1-428)
# T2 sequence: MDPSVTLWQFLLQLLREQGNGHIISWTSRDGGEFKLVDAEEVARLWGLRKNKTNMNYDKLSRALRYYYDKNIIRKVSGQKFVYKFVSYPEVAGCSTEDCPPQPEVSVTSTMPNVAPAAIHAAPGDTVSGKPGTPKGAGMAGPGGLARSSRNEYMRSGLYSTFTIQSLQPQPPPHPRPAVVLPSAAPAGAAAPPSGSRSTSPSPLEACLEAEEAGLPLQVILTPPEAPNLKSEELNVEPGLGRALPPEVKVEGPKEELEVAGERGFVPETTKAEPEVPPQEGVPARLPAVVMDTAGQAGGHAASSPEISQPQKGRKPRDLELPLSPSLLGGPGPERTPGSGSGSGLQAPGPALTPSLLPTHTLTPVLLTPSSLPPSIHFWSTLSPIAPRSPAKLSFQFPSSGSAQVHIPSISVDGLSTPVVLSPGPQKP
# In short: as §1
# [3] = molecular target: T3, GABPA (Homo sapiens, UniProt Q06546 1-454)
# T3 sequence: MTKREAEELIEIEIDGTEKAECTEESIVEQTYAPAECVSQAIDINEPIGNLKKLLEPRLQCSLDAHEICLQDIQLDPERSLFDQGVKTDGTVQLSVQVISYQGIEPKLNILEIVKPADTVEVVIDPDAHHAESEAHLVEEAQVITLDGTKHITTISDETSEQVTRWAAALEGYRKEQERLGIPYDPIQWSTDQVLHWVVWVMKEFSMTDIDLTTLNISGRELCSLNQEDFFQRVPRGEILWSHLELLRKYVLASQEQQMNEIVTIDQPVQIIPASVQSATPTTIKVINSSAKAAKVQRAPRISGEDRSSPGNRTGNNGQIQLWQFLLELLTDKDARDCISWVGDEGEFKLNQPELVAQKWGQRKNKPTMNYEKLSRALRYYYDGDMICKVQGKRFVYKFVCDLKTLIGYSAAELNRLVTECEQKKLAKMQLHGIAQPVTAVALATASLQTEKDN
# In short: as §1
# [4] = molecular target: T4, ERG (Homo sapiens, UniProt P11308 1-479)
# T4 sequence: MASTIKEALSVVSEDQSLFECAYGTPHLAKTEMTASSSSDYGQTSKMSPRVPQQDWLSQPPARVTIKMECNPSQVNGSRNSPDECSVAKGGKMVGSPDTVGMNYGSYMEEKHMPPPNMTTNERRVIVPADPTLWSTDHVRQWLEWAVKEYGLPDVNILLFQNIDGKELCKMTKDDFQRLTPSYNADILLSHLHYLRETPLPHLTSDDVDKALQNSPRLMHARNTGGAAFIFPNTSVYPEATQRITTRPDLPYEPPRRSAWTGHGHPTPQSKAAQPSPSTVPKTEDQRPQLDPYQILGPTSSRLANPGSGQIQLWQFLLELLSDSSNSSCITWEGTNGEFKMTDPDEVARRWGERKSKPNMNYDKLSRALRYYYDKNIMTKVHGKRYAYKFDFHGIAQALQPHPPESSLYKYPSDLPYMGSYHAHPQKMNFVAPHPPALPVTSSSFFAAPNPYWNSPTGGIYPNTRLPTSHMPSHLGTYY
# In short: as §1
# [5] = molecular target: ELF1 (Homo sapiens, UniProt P32519 1-619)
# In short: as §1
# [6] = molecular target: T5, EHF (Homo sapiens, UniProt Q9NZC4 1-300)
# T5 sequence: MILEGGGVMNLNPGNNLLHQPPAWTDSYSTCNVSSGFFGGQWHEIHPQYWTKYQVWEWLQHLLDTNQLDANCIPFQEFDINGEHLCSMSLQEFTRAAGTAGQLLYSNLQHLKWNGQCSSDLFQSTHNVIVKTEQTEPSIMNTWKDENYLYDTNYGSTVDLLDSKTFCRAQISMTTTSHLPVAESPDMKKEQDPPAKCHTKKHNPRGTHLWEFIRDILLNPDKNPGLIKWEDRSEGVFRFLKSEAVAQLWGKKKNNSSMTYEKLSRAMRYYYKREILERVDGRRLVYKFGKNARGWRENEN
# In short: as §1
# [7] = molecular target: SPI1 (Homo sapiens, UniProt P17947 1-270)
# In short: as §1
# [8] = molecular target: SPIB (Homo sapiens, UniProt Q01892 1-262)
# In short: as §1
# [9] = molecular target: T6, ELK3 (Homo sapiens, UniProt P41970 1-407)
# T6 sequence: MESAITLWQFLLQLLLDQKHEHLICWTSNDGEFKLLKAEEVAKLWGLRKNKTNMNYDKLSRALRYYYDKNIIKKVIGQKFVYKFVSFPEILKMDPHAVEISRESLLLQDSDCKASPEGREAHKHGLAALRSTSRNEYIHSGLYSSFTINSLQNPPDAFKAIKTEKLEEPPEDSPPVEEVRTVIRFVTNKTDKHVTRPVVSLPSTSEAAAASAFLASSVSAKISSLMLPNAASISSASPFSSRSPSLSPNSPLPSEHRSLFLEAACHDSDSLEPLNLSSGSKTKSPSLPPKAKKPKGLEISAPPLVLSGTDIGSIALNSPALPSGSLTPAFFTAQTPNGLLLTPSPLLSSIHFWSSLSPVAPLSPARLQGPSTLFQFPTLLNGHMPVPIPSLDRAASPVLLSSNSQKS
# In short: as §1
# Sequence of SPIB (Q01892 whole entry): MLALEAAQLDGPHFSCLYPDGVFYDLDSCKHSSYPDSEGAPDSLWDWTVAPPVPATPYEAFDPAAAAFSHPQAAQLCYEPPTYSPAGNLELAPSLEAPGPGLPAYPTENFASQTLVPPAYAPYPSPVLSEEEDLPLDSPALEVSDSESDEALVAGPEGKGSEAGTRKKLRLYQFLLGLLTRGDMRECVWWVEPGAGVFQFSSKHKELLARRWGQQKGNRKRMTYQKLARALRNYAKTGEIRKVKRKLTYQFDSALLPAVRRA
# Sequence of ELF1 (P32519 whole entry): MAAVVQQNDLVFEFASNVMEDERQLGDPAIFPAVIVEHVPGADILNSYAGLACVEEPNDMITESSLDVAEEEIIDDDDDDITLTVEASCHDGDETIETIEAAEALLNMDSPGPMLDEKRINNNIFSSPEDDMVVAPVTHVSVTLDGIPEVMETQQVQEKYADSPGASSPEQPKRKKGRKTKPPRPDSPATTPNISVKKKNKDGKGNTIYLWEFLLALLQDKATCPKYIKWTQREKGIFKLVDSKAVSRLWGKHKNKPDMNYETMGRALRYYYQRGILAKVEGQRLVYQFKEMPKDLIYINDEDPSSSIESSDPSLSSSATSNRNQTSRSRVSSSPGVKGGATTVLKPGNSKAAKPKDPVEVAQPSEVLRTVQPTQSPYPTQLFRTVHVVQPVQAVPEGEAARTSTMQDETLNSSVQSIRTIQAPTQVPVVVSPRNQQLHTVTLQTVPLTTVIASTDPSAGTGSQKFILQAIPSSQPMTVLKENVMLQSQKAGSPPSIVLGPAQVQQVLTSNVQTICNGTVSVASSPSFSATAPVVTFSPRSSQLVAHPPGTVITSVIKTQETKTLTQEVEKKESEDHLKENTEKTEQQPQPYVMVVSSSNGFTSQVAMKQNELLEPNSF
sequence,measurement,setting,value
AATCTT,binding signal,[1],"1.36 fold enrichment (6-mer frequency, TF over GST control)"
same,binding signal,[2],"1.24 fold enrichment (6-mer frequency, TF over GST control)"
same,binding signal,[3],"1.28 fold enrichment (6-mer frequency, TF over GST control)"
same,binding signal,[4],"1.32 fold enrichment (6-mer frequency, TF over GST control)"
same,binding signal,[5],"1.29 fold enrichment (6-mer frequency, TF over GST control)"
same,binding signal,[6],"1.29 fold enrichment (6-mer frequency, TF over GST control)"
same,binding signal,[7],"1.26 fold enrichment (6-mer frequency, TF over GST control)"
same,binding signal,[8],"1.29 fold enrichment (6-mer frequency, TF over GST control)"
same,binding signal,[9],"1.44 fold enrichment (6-mer frequency, TF over GST control)"

# From PMC7862700, “An all-to-all approach to the identification of sequence-specific readers for epigenetic DNA modifications on cytosine”
